# According to PubChem BioAssay (Tox21):
# Records with an inconclusive call do not appear. Active and inactive are the calls of the source. Calls come from the whole dose curve.
# Biological target: Vitamin D3 receptor (Homo sapiens) (UniProt P11473)
# Assay: qHTS assay to identify small molecule agonists of the vitamin D receptor (VDR) signaling pathway (AID 743222)
# Conditions: HEK293T VDR-UAS-bla, beta-lactamase FRET ratio, 16 h; series mostly up to 63.5 µM; activation: at the top concentration
# From the text: National Center for Advancing Translational Sciences [NCATS]
# NIH Chemical Genomics Center [NCGC]
# U.S. Environmental Protection Agency [EPA]
# National Institutes of Environmental Health Sciences [NIEHS]
# National Toxicology Program [NTP]
# U.S. Food and Drug Administration [FDA]
# The vitamin D receptor (VDR), a member of nuclear hormone receptor superfamily, plays a critical role in calcium homeostasis and bone metabolism. It is also involved in cell differentiation and growth, and thrombogenicity.
# Tox21 Assay Protocol Summary:
# VDR-bla cells were dispensed at 2,000 cells/6 uL/well into black wall/clear-bottom 1536-well plates using a Multidrop Combi (Thermo Fisher Scientific, Waltham, MA) dispenser. After the assay plates were incubated at a 37C and 5% CO2 for 4 h, 23 nL of compounds dissolved in DMSO, positive controls or DMSO only was transferred to the assay plate by a Pintool station (Kalypsys, San Diego, CA). The plates were incubated at 37C and 5% CO2 for 16 h. After 1 uL of LiveBLAzerTM B/G FRET substrate was added using a Bioraptr Flying Reagent Dispenser (FRD) workstation (Beckman Coulter, Indianapolis, IN, USA), the plates were incubated at room temperature for 2 h, and fluorescence intensity was measured by an Envision plate reader (PerkinElmer, Shelton, CT).
# % is set by controls: 0 for no effect and ±100 for the full control effect.
# Sequence of Vitamin D3 receptor (Homo sapiens) (P11473 whole entry, looked up): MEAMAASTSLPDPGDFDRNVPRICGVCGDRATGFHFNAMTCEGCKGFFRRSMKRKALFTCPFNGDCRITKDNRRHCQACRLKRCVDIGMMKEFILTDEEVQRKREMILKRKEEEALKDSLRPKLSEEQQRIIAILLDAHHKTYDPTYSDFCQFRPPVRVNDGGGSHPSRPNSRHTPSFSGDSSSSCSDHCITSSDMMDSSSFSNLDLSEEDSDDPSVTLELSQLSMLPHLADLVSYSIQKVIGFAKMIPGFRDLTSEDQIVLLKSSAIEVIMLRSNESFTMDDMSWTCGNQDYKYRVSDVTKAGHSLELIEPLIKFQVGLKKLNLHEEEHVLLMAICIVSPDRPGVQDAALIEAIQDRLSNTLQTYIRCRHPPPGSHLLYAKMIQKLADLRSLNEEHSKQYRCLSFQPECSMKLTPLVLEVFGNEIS
row,Structure (SMILES),activation
1,CCCC1C(CC)=CC(CC)=CN1c1ccccc1 (stereo not given),-13.5% (inactive)
2,C(=C\c1ccccc1)/CN1CCN(C(c2ccccc2)c2ccccc2)CC1,-8.27% (inactive)
3,CC(C)CCCCCCOC(=O)CCCCC(=O)OCCCCCCC(C)C,-0.0576% (inactive)
4,CCCCC(CC)CNCC(CC)CCCC (stereo not given),9.07% (inactive)
5,OCCSc1ccccc1,-0.867% (inactive)
6,CCC(C)(O)CCC=C(C)C (stereo not given),3.52% (inactive)
7,CC(=O)CC(c1ccc([N+](=O)[O-])cc1)c1c(O)c2ccccc2oc1=O (stereo not given),7.95% (inactive)
8,CN(C)CCOC1=Cc2ccccc2Sc2ccc(Cl)cc21,-0.575% (inactive)
9,CCn1cc(C(=O)O)c(=O)c2cc(F)c(N3CCNCC3)nc21,6.47% (inactive)
10,Cc1ccnc2ccccc12,-2.87% (inactive)
11,c1cc[c]([Bi]([c]2ccccc2)[c]2ccccc2)cc1,-6.77% (inactive)
12,CCOC(=O)[C@@H](C)Oc1ccc(Oc2nc3ccc(Cl)cc3o2)cc1,-8.57% (inactive)
13,O=C(CS)OCCOC(=O)CS,-4.93% (inactive)
14,CC1CC(=O)NN=C1c1ccc(NCC(C)(C)NCC(O)COc2cc(Cl)ccc2C#N)cc1 (stereo not given),-0.259% (inactive)
15,O=C(NCCCN1CCOCC1)c1ccc(Cl)cc1,-0.861% (inactive)
16,Cn1c(=O)c2c(ncn2CC(=O)O)n(C)c1=O,11.4% (inactive)
17,c1cnc2c(n1)CCCC2,0.881% (inactive)
18,CC(CCO)CCc1ccccc1 (stereo not given),-0.663% (inactive)
19,CCCCCCOC(=O)C(C)C,-0.483% (inactive)
20,CN1CCCN=C1/C=C/c1cccs1,8.98% (inactive)

row,Structure (SMILES),activation
1,CCC(C)(C)C1CCC(O)CC1 (stereo not given),3.87% (inactive)
2,C[C@@H]1C[C@H]2[C@@H]3CCC4=CC(=O)C=C[C@]4(C)[C@@]3(F)[C@@H](O)C[C@]2(C)[C@H]1C(=O)CO,-0.354% (inactive)
3,CN(C)C(=O)Nc1ccc(Oc2ccc(Cl)cc2)cc1,-5.85% (inactive)
4,CCC(C(=O)OCCOCCN(CC)CC)c1ccccc1 (stereo not given),0.265% (inactive)
5,NC(=O)Nc1ccc(Cl)cc1,0.0248% (inactive)
6,COC(=O)[C@@H]1CC2=CC(=O)CC[C@]2(C)[C@@]23O[C@@H]2C[C@@]2(C)[C@@H](CC[C@@]24CCC(=O)O4)[C@H]13,5.27% (inactive)
7,CC1C2CC(CC2C2CCCC(O)C2)C1(C)C (stereo not given),9% (inactive)
8,O=C(c1ccc(O)cc1)c1ccc(Cl)cc1,-14.1% [at 81.1 µM] (inactive)
9,Cc1cc(S(=O)(=O)O)ccc1N=Nc1c(O)ccc2ccccc12,-1.92% (inactive)
10,CC(C)OCC1CO1 (stereo not given),-13.1% (inactive)
11,CC(C)(C)C(=O)O,5.87% [at 81.1 µM] (inactive)
12,CC(C)=CC=O,0.075% [at 81.1 µM] (inactive)
13,Oc1ccc(Nc2ccccc2)cc1,-16.2% (inactive)
14,CC1CC(O)CC(C)(C)C1 (stereo not given),3.9% (inactive)
15,CCCCCCCCCCCC[N+](C)(C)CC(=O)[O-],-6.23% (inactive)
16,CCCCCCCCCCCCCCCCBr,-0.837% [at 29.5 µM] (inactive)
17,O=C(CCCN1CCC(O)(c2ccc(Br)cc2)CC1)c1ccc(F)cc1,-1.88% (inactive)
18,CC(=O)N(c1onc(C)c1C)S(=O)(=O)c1ccc(N)cc1,7.22% (inactive)
19,CCCOc1ccc(S(=O)(=O)N2CCN(CC)CC2)cc1-c1nc2c(CC)n(Cc3ccccn3)nc2c(=O)[nH]1,-20.6% (inactive)
20,CCOC(=O)OCC,1.15% [at 81.1 µM] (inactive)
